Compound activity from PubChem BioAssay.
Pf Dd2 growth = Plasmodium falciparum Dd2 growth inhibition; P. falciparum Dd2 growth, SYBR Green, 72 h; Potency, µM (top dose mostly 28.9 µM), for inactives: at the highest dose activity, negative = inhibition, actives largely listed as inhibitors; 4.3% of 120,000 active; active means well fitted inhibition curve with a large enough effect;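 further: plate controls were DMSO vehicle for no effect and reference drug for full effect; nearly all actives have a fitted effect of over 65% in size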
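Infected erythrocytes (Dd2, 0.3% parasitemia, 2.5% hematocrit final) are added to compound in RPMI-1640/Albumax II medium, grown 72 h at 37C in low oxygen, then lysed with saponin/Triton-X containing SYBR Green and read by fluorescence.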
* marks the source's active call; other numbers are inactive results; i = inactive; [ ] = dose if it differs, or a comment. Shown is part of a subset that was picked to be rich in hits. Potency means the concentration at half of the fitted maximal effect.

SMILES	Pf Dd2 growth
Cc1cc(NC(=O)CCS(=O)(=O)c2cc3c4c(c2)CCN4C(=O)CC3)ccc1Br	15%
COC(=O)c1ccc(N2C[C@H]3OC(=O)N(CCc4ccc(OC)cc4)[C@H]3C2)nc1	-11%
O=C(O)c1cccc(-c2cccc(C(F)(F)F)c2)c1	5%[44.1 µM]
O=C(Nc1cc(Cl)cc(Cl)c1)c1ccn2nccc2c1	5%[44.1 µM]
COc1cccc(CC(=O)N2CCCn3nc(C)c(-c4ccccc4-c4ccccc4)c32)c1	10µM*
CCOc1cccc(CN2CCC3(CC2)CC(CC(=O)N2CCCC2)CCO3)c1 (centres undefined)	166%
COCCNc1ccc2nnc(-c3ccc(C)cn3)n2n1	-20%[44.1 µM]
Cc1cn2nc(C(=O)NCCc3ccccc3)cc2c(N2CCCC2)n1	i
Cc1ccc(CNC(=O)c2ccc(CN3C(=O)NC4(CCOCC4)C3=O)cc2)cc1	6%
O=C1CCN(C(=O)C2CCN(C(=O)COc3ccccc3)CC2)CCCCCCN1	-2%
COc1ccccc1C(=O)N1CCC(CCOc2ccc(C)cc2)C1 (centres undefined)	-8%
CCOCCn1c(=O)[nH]c2cc(C(=O)NCCn3cnnc3)ccc21	-3%
O=C(Cc1cccs1)N1CCC(Oc2ncccc2C(=O)N2CCCCC2)C1 (centres undefined)	i
O=C(c1cccc(C(F)(F)F)c1)N1CCC(c2nn(-c3ccc(Cl)cc3)c(=O)[nH]2)CC1	i
CCn1nc(C)c(CCN(C)C(=O)Cn2nc3n(c2=O)CCC(N)CC3)c1C (centres undefined)	i
COC(=O)c1ccc(OCC2c3cc(OC)c(OC)cc3CCN2C(=O)c2ccc(OC)cc2)cc1 (centres undefined)	7.1µM*
CCOc1ccc(NC(=O)c2cc(S(=O)(=O)NC3CCCCCC3)ccc2F)cc1	4µM*
O=C(Cn1ncc2c3ccccc3n(Cc3ccccc3)c2c1=O)N1CCCCCC1	3%
OC1CN(Cc2ccccc2)CCN(Cc2ccc(OC(F)F)cc2)C1 (centres undefined)	i
COCC(=O)NC1CCC12CCN(C(=O)C1(c3ccccc3)CC1)CC2 (centres undefined)	-7%
Cc1ccc(OC2(C(=O)NC(C)c3cn4ncsc4n3)CCNCC2)cc1 (centres undefined)	-14%
CC(=O)N1CCC(NC[C@@H]2C=C(C)[C@H](Cc3nc4ccc(C)cc4[nH]3)C[C@H]2C(C)C)CC1	11µM*
O=C(NC1CCCC1)c1ccc(OC2CCN(CCCC(F)(F)F)CC2)c(Cl)c1	1.4µM*
COc1ccc(C(=O)Nc2nc3c(s2)C[C@@H]2[C@](C)(CO)[C@H](O)CC[C@@]2(C)[C@@H]3CC(=O)NCc2ccco2)cc1	2µM*
CCCCNC(=O)c1ccc(CN2C(=O)NC3(CCS(=O)(=O)CC3)C2=O)cc1	i
SMILES	Pf Dd2 growth
O=C(N1CCC(Cc2nc(C3CCOCC3)no2)CC1)C1(c2ccccc2)CC1	10%
COc1ccc(CCNC(=O)C(=O)Nc2ccc(C)c(C)c2)cc1	20%
CC1CCc2c(sc(NC(=O)Cc3ccccc3)c2C(=O)Nc2ccc(Cl)cc2)C1 (centres undefined)	10µM*
CC(C)C[C@@H](NC(=O)[C@@H]1C[C@@H](NS(=O)(=O)c2cn(C)cn2)CCN1C(=O)COCC(=O)O)C(N)=O	16%
O=C(CC[C@@H]1CNC(=O)[C@@H]2C[C@H](NC(=O)c3ccccc3)CN12)NCc1ccc(F)cc1	-13%
Cc1oc(-c2ccc(Cl)cc2)nc1CN1CCCC(C(=O)NCc2ccc(Cl)cc2)C1 (centres undefined)	i
Cn1nccc1C(=O)N1CCCC1c1nc(C2CCOCC2)no1 (centres undefined)	28%
CC(C)N[C@H]1C[C@@H](Cc2cc(CO)on2)C1(C)C	-16%[44.1 µM]
COc1ccc(/C=C/C(=O)Nc2ccc3nc4c(c(Nc5ccccc5OC)c3c2)CCCC4)cc1	1.3µM*
COc1cccc(C(=O)NC(C(=O)NCC(C)C)C2CCN(C(=O)c3ccc(F)cc3)CC2)c1 (centres undefined)	-2%
COCc1nc2nc(-c3ccccc3)c(-c3ccc([S+](C)(=O)[O-])cc3)cc2n1C	-31%[44.1 µM]
Cc1cc(CN2CCC3(C2)NC(=O)c2ccccc2O3)no1 (centres undefined)	-18%[44.1 µM]
c1ccc(Cn2cc(CN3CCCC3)c(-c3ccc4c(c3)OCO4)n2)cc1	11µM*
Cn1ccnc1-c1ccc(N2CC[C@@]3(O)CCN(S(C)(=O)=O)C[C@H]3C2)nn1	-8%
CC1(C)[C@H](Cc2cc(CN3CCCCC3)on2)C[C@@H]1NC(=O)c1ccccc1	-5%[44.1 µM]
CC(NC(=O)COc1ccc(NC(=O)C2CC2)cn1)c1cccs1 (centres undefined)	26%
COc1ccc(-c2nn(-c3ccccc3)cc2CN2CCC(F)CC2)c(F)c1	11µM*
O=c1n(-c2ccc(F)cc2F)nc2n1CCN(Cc1cccc3ccccc13)C2	i
O=C(Cn1ncc2c3ccccc3n(Cc3ccccc3F)c2c1=O)NCCc1ccc(Cl)cc1	23%
COc1ccc(CN2CC(CNC(=O)Cc3ccccc3)C3(C2)CN(c2ccccc2)C3)cc1O (centres undefined)	-14%
CN(Cc1ccc(C(F)(F)F)cc1)C1CCc2ccccc21 (centres undefined)	-8%[44.1 µM]
N#Cc1c(C(F)(F)F)cc(-c2ccc(F)cc2)nc1SCC(=O)Nc1ccccc1	-1%
COc1cncc(CN2CC[C@@H]3OCC(=O)N(C(C)C)[C@H]3CC2)c1	24%[44.1 µM]
COc1ccc(CCNC(=O)c2ccc3c(c2)nc2n3CCC(C)C2)cc1OC (centres undefined)	1%
Cc1cc(OCCn2cc(C(=O)c3ccco3)c3ccccc32)ccc1Cl	1.1µM*
SMILES	Pf Dd2 growth
CCOCC(=O)N1C[C@@H](Oc2ccccc2)C[C@H]1C(=O)NCCOC	-19%
Cc1cc(CN(C)Cc2cn(-c3cccc(F)c3)nc2-c2ccc(C)o2)n[nH]1	-2%
CCCN(C)C(=O)c1onc(-c2ccc(OC)cc2)c1[C@H](C)O	-14%[44.1 µM]
CCC(=O)N1C[C@@H]2CCCN3CCC[C@@H]([C@H]23)[C@H]1CCCC(=O)NC	-7%
O=C(c1ccsc1)N1CCC(Oc2ccccc2-c2nc(C3CC3)no2)C1 (centres undefined)	-4%
Cn1cccc1CN1CCC2(C1)C(=NC1CCCCC1)NC(=O)N2c1cccnc1 (centres undefined)	-4%
Cc1ccc(C2C=C(c3ccccc3)Nc3nc(NS(C)(=O)=O)nn32)cc1 (centres undefined)	107%[5.79 µM]
COC(=O)C1=C(C)N=C2SC=C(CC(=O)Nc3ccc(F)cc3)N2C1c1ccc(OC)cc1OC (centres undefined)	-2%
CCC(Cn1cnc(-c2ccccc2)c1-c1ccc(C#N)cc1)N1CCN(C)CC1 (centres undefined)	8.9µM*
CNC(=O)c1cc2cc(-c3c(C)noc3C)nc(-c3cccnc3OC)c2o1	i
COc1cccc(CC(=O)Nc2ccc3c(c2)CN(CCc2ccccc2)C(=O)C(C)O3)c1 (centres undefined)	i
C=CCNC(=O)N[C@H]1C[C@@H](C(=O)N[C@@H](C(=O)OC)C(C)C)N(C(=O)CSC)C1	-17%[44.1 µM]
O=C(c1cccc(F)c1)N1CCCC1c1nc(C2CCOCC2)no1 (centres undefined)	-3%
CCC(C)NC(=O)C(NC(=O)c1ccc(C)cc1)C1CCN(C(=O)c2ccc(F)cc2)CC1 (centres undefined)	i
CCN1C(=O)C2(CCN(C(C)=O)CC2)c2ccccc21	42%
CN1CC(=O)N(C2CCC2)Cc2c1ncnc2N1CCC(N2CCCCC2)CC1	i
COc1ccc(Nc2c3c(nc4nncn24)CCC3)cc1OC	i
Cc1ccc(NC(=O)N2CCN(c3nnc(C)c4c(C)n(-c5ccccc5)nc34)CC2)c(Cl)c1	63%
O=C(Nc1ccc(F)cc1)C1CCN(c2cc(C(F)(F)F)ncn2)CC1	i
CCC1c2nccn2CCCN1C(=O)Cn1c(=O)oc2ccccc21 (centres undefined)	13µM*
